Records with an inconclusive call do not appear. Active and inactive are the calls of the source. Unless noted, the call rests on the fitted dose curve.
What was measured:
[1] = Nuclear factor erythroid 2-related factor 2/antioxidant responsive element (Nrf2/ARE) small molecule agonists: luciferase reporter gene qHTS assay in human keratinocytes (AID 1919969); further: nearly all actives have a fitted effect of over 35% in size
[2] = target: Gonadotropin-releasing hormone receptor (Homo sapiens) (UniProt P30968); assay: Human gonadotropin-releasing hormone receptor (GnRHR) small molecule agonists, calcium flux assay in GnRHR-HEK293 cells (AID 1920063); further: nearly all actives have a fitted effect of over 35% in size
Outline: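 Stable human GnRHR HEK293 line. 18 h plating, then calcium dye for 1 h at 37 C. Agonist-mode compound addition from DMSO stocks; fluorescence monitored 3 min.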

[3] = G protein-coupled receptor (GPCR) small molecule agonists, calcium flux assay: HEK293 wild type cell line counter screen (AID 1920065)
Outline: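 Following 18 h incubation at 37 C/5% CO2, plates got calcium dye for 1 h; compounds, ATP or DMSO were then pinned in and fluorescence followed kinetically (480/540 nm).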

[4] = p53 small molecule agonists, cell-based qHTS assay with rat liver microsomes: qHTS cell viability counter screen (AID 1963580); further: nearly all actives have a fitted effect of over 45% in size
Outline: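 Counter screen for cytotoxicity under metabolic activation: rat liver microsomes and NADPH, 0.5 mg/mL final each, added with compounds to p53RE-bla HCT-116 cells; 16 h at 37 C, then ATP luminescence read.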

[5] = p53 small molecule agonists, cell-based qHTS assay: qHTS cell viability counter screen (AID 1963581); further: nearly all actives have a fitted effect of over 45% in size
Outline: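 qHTS counter screen: 16 h compound exposure at 37 C of p53RE-bla HCT-116 cells (4,000 per well, seeded 5 h prior), cell viability by ATP luminescence.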

[6] = target: 5-hydroxytryptamine receptor 2A (Homo sapiens) (UniProt P28223); assay: 5-hydroxytryptamine receptor 2A (HTR2A) small molecule antagonists, cell-based qHTS assay (AID 1963586); further: nearly all actives have a fitted effect of over 45% in size
Outline: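 CHO cells stably expressing human HTR2A were plated for 18 h at 37 C, then loaded with calcium dye for 1 h. Compounds were preincubated 5 min at room temperature before DOI (4 nM solution) was added. Kinetic fluorescence was read for 3 min.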

[7] = target: 5-hydroxytryptamine receptor 2A (Homo sapiens) (UniProt P28223); assay: 5-hydroxytryptamine receptor 2A (HTR2A) small molecule agonists, cell-based qHTS assay (AID 1963587); further: nearly all actives have a fitted effect of over 30% in size
Outline: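 HTR2A-CHO cells, plated 18 h at 37 C/5% CO2, dye-loaded 1 h at 37 C; compounds in DMSO added by pin tool (agonist mode). Intracellular calcium flux read as kinetic fluorescence on FDSS over 2 min at 1 s intervals.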

[8] = target: Muscarinic acetylcholine receptor M1 (Homo sapiens) (UniProt P11229); assay: Cholinergic receptor muscarinic 1 (CHRM1) small molecule agonists, cell-based qHTS assay (AID 1963589); further: nearly all actives have a fitted effect of over 35% in size
Outline: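 Kinetic fluorescence (1 s intervals) of calcium-sensitive dye in human M1 CHO cells after compound addition; cells pre-incubated 18 h at 37 C/5% CO2 and dye-loaded 1 h.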

[9] = target: Beta-2 adrenergic receptor (Homo sapiens) (UniProt P07550); assay: Adrenergic beta2 receptor (ADRB2) small molecule antagonists, cell-based qHTS assay (AID 1963592); further: series mostly up to about 92 µM; nearly all actives have a fitted effect of over 50% in size
Outline: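 Assay format: CHO-ADRB2 cells, 18-20hr seeding at 37C/5% CO2, then compound plus 1nM isoproterenol agonist mix for 0.5hr RT. Homogeneous time-resolved fluorescence cAMP detection after 1hr, expressed as 665/615 nm ratio.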

[10] = target: D(2) dopamine receptor (Homo sapiens) (UniProt P14416); assay: Dopamine D2 receptor (DRD2) small molecule agonists, cell-based qHTS assay (AID 1963594); further: nearly all actives have a fitted effect of over 35% in size
Outline: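 HEK293 cells stably expressing DRD2 were cultured 24 h at 37 C, then given Ro20-1724 (0.1 mM final) and compounds for 10 min at room temperature. NKH477 (200nM) was then added for 30 min. cAMP was read by HTRF.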

[11] = target: D(2) dopamine receptor (Homo sapiens) (UniProt P14416); assay: Dopamine D2 receptor (DRD2) small molecule antagonists, cell-based qHTS assay (AID 1963595; active means well fitted inhibition curve with a large enough effect in the signal ratio in the repeat runs, with a control signal flat; the % refers to the signal ratio)
Outline: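 Human DRD2 antagonist qHTS measuring cAMP by HTRF. The cells are exposed to compound for 10 min, then to NKH477 (200 nM) and quinpirole (12 nM) for 30 min at RT, with Ro20-1724 (0.1 mM) present throughout.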

[12] = target: KiSS-1 receptor (Homo sapiens) (UniProt Q969F8); assay: Human kisspeptin (KISS1R) small molecule agonists, calcium flux assay in KISS1R-HEK293 cells (AID 1920064; active means well fitted activation curve with a large enough effect in the repeat runs)
Outline: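 After overnight (18 h) culture at 37 C/5% CO2, human KISS1R-HEK293 cells received calcium dye for 1 h, then test compound; emission at 540 nm (excitation 480 nm) was tracked for 3 min.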

[13] = p53 small molecule agonists, cell-based qHTS assay with human liver microsomes (AID 1963577)
Outline: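 Fluorescence of the beta-lactamase reporter in p53RE-bla cells, detected with LiveBLAzer substrate (2 h, room temperature, dark), served as the read-out after 16 h compound exposure at 37 C with human liver microsomes and NADPH, each 0.5 mg/mL final.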

[14] = p53 small molecule agonists, cell-based qHTS assay with rat liver microsomes (AID 1963578)
Outline: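 Cells carrying a p53 response element–beta-lactamase reporter were plated and rested 5 h, then dosed with compound in DMSO plus rat liver microsomes and NADPH, each at 0.5 mg/mL final. After 16 h at 37 C, LiveBLAzer substrate was added for 2 h.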

[15] = p53 small molecule agonists, cell-based qHTS assay (AID 1963582; active means well fitted activation curve with a large enough effect in the signal ratio in the repeat runs, not every such curve was filed as active; the % refers to the signal ratio)
Outline: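 Measured: fluorescence from cleaved LiveBLAzer substrate. System: p53RE-bla cells, 16 h compound treatment at 37 C, 2 h substrate step at room temperature.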

[16] = target: Muscarinic acetylcholine receptor M1 (Homo sapiens) (UniProt P11229); assay: Cholinergic receptor muscarinic 1 (CHRM1) small molecule antagonists, cell-based qHTS assay (AID 1963588); further: nearly all actives have a fitted effect of over 40% in size
Outline: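 Compounds were tested at 15 concentrations in three independent runs. Dye-loaded CHRM1-CHO cells were exposed 5 min at room temperature before stimulation by acetylcholine added at 50nM. Intracellular calcium was read kinetically on FDSS for 3 min.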

[17] = cAMP Responsive Elements (CRE) small molecule agonists, cell-based qHTS assay (AID 1963590)
Outline: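 Test agents in DMSO were incubated 3 h at 37 C/5% CO2 with CRE-bla HEK 293T cells seeded 18 h earlier; LiveBLAzer B/G FRET substrate was added and read after 2 h at room temperature.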

[18] = cAMP Responsive Elements (CRE) small molecule antagonists, cell-based qHTS assay (AID 1963591; active means well fitted inhibition curve with a large enough effect in the signal ratio in the repeat runs, not every such curve was filed as active; the % refers to the signal ratio)
Outline: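 Reporter line CRE-bla HEK 293T in dialyzed-FBS DMEM; cells preincubated 18 h, treated 3 h with compound plus NKH477 (0.25 uM final); LiveBLAzer FRET, 2 h RT.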

[19] = p53 small molecule agonists, cell-based qHTS assay with human liver microsomes: qHTS cell viability counter screen (AID 1963579); further: nearly all actives have a fitted effect of over 45% in size
Outline: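 Cytotoxicity counter screen: p53RE-bla, 4,000 cells/well; 5 h settle, 37 C/5% CO2; cpd + HLM 0.5 mg/mL + NADPH 0.5 mg/mL (final); 16 h, 37 C; CellTiter-Glo, 30 min RT, luminescence.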

[20] = target: Beta-2 adrenergic receptor (Homo sapiens) (UniProt P07550); assay: Adrenergic beta2 receptor (ADRB2) small molecule agonists, cell-based qHTS assay (AID 1963593);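 further: CHO cells stably overexpressing human ADRB2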
Outline: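 CHO cells stably over-expressing ADRB2 were plated overnight at 37C, then dosed with compounds plus a stimulation mix containing 100uM IBMX and 25uM Ro-20-1724 for 0.5hr at room temperature. cAMP was measured by HTRF competition, 1hr.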

Measured: Potency

Sequence of Beta-2 adrenergic receptor (Homo sapiens) (P07550 whole entry, looked up): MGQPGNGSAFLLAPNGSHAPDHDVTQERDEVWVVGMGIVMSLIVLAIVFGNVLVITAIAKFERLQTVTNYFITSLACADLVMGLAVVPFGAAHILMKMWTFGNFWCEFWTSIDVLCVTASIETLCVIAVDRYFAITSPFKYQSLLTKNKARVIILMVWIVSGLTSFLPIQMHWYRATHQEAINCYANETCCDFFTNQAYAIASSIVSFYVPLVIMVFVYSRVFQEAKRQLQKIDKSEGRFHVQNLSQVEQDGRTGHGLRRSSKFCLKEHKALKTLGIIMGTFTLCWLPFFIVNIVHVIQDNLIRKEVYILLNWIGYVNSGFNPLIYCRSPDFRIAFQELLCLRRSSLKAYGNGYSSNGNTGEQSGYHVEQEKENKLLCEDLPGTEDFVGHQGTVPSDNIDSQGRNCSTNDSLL
Sequence of Muscarinic acetylcholine receptor M1 (Homo sapiens) (P11229 whole entry, looked up): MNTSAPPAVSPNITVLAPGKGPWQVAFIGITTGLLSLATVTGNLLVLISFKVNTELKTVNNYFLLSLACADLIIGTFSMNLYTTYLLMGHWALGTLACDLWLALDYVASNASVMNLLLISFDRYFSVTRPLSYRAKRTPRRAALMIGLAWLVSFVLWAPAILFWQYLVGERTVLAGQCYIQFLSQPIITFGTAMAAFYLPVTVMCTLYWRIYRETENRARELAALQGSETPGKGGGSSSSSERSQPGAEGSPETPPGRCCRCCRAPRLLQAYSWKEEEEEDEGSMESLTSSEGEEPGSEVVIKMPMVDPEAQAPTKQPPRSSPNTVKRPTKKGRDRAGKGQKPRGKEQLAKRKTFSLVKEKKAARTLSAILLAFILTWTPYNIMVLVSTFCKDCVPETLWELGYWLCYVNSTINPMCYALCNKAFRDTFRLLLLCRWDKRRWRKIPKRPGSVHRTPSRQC
Sequence of D(2) dopamine receptor (Homo sapiens) (P14416 whole entry, looked up): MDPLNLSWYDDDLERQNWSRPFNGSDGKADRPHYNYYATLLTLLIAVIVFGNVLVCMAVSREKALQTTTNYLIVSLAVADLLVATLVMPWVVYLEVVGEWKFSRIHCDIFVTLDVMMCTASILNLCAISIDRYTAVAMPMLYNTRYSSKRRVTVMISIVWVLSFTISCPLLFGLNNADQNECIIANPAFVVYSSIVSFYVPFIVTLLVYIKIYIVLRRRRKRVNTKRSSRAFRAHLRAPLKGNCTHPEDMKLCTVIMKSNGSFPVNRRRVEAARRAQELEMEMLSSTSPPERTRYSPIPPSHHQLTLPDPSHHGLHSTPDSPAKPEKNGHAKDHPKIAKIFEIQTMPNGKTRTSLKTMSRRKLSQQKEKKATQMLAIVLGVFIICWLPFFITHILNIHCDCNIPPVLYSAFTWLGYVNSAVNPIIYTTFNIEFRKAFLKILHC
Sequence of KiSS-1 receptor (Homo sapiens) (Q969F8 whole entry, looked up): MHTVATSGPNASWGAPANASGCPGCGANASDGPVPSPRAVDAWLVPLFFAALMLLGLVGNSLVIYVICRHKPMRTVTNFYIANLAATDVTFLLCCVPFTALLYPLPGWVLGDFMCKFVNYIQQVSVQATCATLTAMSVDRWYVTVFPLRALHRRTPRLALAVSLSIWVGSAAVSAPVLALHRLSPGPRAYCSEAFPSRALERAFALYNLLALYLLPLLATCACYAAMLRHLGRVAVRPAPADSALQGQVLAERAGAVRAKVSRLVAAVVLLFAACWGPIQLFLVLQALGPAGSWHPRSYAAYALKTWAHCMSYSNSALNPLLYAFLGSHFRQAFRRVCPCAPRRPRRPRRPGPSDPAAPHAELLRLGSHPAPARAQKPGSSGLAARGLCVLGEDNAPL
Sequence of 5-hydroxytryptamine receptor 2A (Homo sapiens) (P28223 whole entry, looked up): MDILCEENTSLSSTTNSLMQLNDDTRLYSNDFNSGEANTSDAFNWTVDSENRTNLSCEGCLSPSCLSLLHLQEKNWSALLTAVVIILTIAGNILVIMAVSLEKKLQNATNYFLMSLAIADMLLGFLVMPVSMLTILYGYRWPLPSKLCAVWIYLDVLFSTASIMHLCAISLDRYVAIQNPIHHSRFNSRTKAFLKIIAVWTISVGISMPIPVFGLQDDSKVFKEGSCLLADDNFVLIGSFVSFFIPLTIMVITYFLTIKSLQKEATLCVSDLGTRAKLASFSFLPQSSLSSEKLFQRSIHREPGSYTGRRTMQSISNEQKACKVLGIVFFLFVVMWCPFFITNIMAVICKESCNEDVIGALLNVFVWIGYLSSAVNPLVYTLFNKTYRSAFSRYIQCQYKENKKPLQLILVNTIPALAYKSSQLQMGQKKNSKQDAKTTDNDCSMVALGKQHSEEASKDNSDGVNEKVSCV
Sequence of Gonadotropin-releasing hormone receptor (Homo sapiens) (P30968 whole entry, looked up): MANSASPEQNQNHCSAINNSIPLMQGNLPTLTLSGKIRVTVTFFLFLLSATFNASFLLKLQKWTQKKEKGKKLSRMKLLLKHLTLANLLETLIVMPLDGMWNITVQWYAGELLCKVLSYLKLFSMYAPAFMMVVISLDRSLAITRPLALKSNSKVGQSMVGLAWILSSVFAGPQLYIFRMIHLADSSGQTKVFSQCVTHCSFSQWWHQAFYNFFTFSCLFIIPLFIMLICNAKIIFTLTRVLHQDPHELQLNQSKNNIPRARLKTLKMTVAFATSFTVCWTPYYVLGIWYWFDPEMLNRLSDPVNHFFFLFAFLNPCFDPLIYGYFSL

CCOC(=O)C(C)Oc1ccc(Oc2cnc3cc(Cl)ccc3n2)cc1 (stereo not given)
inactive: [1] | [2] | [3] | [4] | [5] | [6] | [7] | [8] | [9] | [10] | [11]

CCCC[O][Al]([O]CCCC)[O]CCCC
inactive: [1] | [12] | [3] | [13] | [14] | [4] | [5] | [15] | [6] | [7] | [16] | [17] | [18] | [9] | [10] | [11]

N#CC1(c2ccc(F)cc2)CCC(=O)CC1
inactive: [1] | [2] | [3] | [13] | [14] | [19] | [4] | [5] | [15] | [6] | [7] | [16] | [8] | [17] | [18] | [9] | [20] | [10] | [11]

CC(C)(CCC(=O)O)C(=O)O
inactive: [1] | [12] | [3] | [14] | [4] | [5] | [15] | [6] | [16] | [8] | [17] | [18] | [9] | [10] | [11]

CCC(=O)OC(C)c1ccccc1 (stereo not given)
inactive: [1] | [2] | [3] | [13] | [14] | [19] | [4] | [5] | [15] | [6] | [7] | [16] | [8] | [17] | [18] | [9] | [10] | [11]

COC(=O)c1cc(Cl)c(NC(C)=O)cc1OC
inactive: [2] | [12] | [14] | [19] | [4] | [5] | [15] | [7] | [16] | [8] | [17] | [18] | [9] | [20] | [10] | [11]

Reference: PubChem BioAssay (Tox21)
